Test results from PubChem BioAssay (Tox21).
Records with an inconclusive call do not appear. Active and inactive are the calls of the source. Unless noted, the call rests on the fitted dose curve.

What was measured:
[1] = Nuclear factor erythroid 2-related factor 2/antioxidant responsive element (Nrf2/ARE) small molecule agonists: qHTS cell viability counter screen in human keratinocytes (AID 1919968; active means well fitted curve in the direction sought with a large enough effect in the repeat runs; an effect the other way counts as inactive or inconclusive; further: nearly all actives have a fitted effect of over 55% in size; further: potency means the concentration at half of the fitted maximal effect)
How it was run: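 In human HaCaT keratinocytes stably expressing an ARE-driven luciferase, compound exposure lasted 23 h at 37 C under 5% CO2. Viable cells are quantified with a protease-based fluorogenic reagent (CellTiter-Fluor) read 1 h after addition.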

[2] = Nuclear factor erythroid 2-related factor 2/antioxidant responsive element (Nrf2/ARE) small molecule agonists: luciferase reporter gene qHTS assay in human keratinocytes (AID 1919969); further: nearly all actives have a fitted effect of over 35% in size
[3] = target: Gonadotropin-releasing hormone receptor (Homo sapiens) (UniProt P30968); test: Human gonadotropin-releasing hormone receptor (GnRHR) small molecule agonists, calcium flux assay in GnRHR-HEK293 cells (AID 1920063); further: nearly all actives have a fitted effect of over 35% in size; further: potency means the concentration at half of the fitted maximal effect
Sequence of Gonadotropin-releasing hormone receptor (Homo sapiens) (P30968 whole entry, looked up): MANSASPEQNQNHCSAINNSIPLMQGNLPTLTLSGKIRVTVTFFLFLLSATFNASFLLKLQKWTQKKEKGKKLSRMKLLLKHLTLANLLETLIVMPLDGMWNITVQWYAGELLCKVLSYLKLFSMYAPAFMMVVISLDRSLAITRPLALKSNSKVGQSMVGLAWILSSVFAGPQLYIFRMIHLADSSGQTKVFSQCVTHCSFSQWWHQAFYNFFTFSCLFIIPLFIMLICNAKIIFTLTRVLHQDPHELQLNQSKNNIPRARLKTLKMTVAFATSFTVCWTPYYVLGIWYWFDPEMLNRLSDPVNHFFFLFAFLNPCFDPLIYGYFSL
How it was run: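 Intracellular calcium rise is the read-out: engineered human GnRHR HEK293 cells, dye-loaded, are exposed to DMSO-dissolved compounds and fluorescence at Ex/Em 480/540 is tracked for 3 min.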

[4] = target: KiSS-1 receptor (Homo sapiens) (UniProt Q969F8); test: Human kisspeptin (KISS1R) small molecule agonists, calcium flux assay in KISS1R-HEK293 cells (AID 1920064; active means well fitted curve in the direction sought with a large enough effect in the repeat runs; an effect the other way counts as inactive or inconclusive)
Sequence of KiSS-1 receptor (Homo sapiens) (Q969F8 whole entry, looked up): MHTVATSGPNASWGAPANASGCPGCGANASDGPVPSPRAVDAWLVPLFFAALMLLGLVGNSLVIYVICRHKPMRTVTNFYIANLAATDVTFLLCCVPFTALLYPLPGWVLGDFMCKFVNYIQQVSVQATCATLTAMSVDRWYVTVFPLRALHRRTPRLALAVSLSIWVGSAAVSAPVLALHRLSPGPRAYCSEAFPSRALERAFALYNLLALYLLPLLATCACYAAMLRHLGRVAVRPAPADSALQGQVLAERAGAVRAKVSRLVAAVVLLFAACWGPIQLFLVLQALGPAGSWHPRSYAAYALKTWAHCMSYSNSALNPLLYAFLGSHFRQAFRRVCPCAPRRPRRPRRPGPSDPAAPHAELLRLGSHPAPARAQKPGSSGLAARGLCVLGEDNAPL
How it was run: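 Concentration-response testing used 15 concentrations in triplicate on human KISS1R-expressing HEK293 cells. Calcium-dependent fluorescence (Ex/Em 480/540) was followed kinetically for 3 min after compound transfer.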

[5] = G protein-coupled receptor (GPCR) small molecule agonists, calcium flux assay: HEK293 wild type cell line counter screen (AID 1920065)
How it was run: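 Fluorescence intensity signals activation. After overnight (18 h) culture and a 1 h calcium dye load at 37 C, compounds are added by pin tool and the plate read at 480/540 nm for 3 min in 1 s steps.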

[6] = p53 small molecule agonists, cell-based qHTS assay with human liver microsomes (AID 1963577);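 further: p53 response element beta-lactamase reporter cells with liver microsomes plus NADPH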
How it was run: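 Metabolically competent format: test substances, human liver microsomes and NADPH (both 0.5 mg/mL final) incubated with p53RE-bla cells 16 h at 37 C. Beta-lactamase reporter signal then quantified by fluorescence.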

[7] = p53 small molecule agonists, cell-based qHTS assay with rat liver microsomes (AID 1963578)
How it was run: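 Each plate received p53RE-bla cells, then compound, then rat liver microsomes and NADPH (both 0.5 mg/mL final). Plates were held 16 h at 37 C, and beta-lactamase activity was detected with LiveBLAzer over 2 h.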

[8] = p53 small molecule agonists, cell-based qHTS assay with rat liver microsomes: qHTS cell viability counter screen (AID 1963580); further: nearly all actives have a fitted effect of over 45% in size; further: potency means the concentration at half of the fitted maximal effect
How it was run: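 Cytotoxicity counter screen: intracellular ATP read by CellTiter-Glo luminescence in the p53 reporter wells. HCT-116 p53RE-bla cells were treated for 16 h at 37 C alongside rat liver microsomes and NADPH, each 0.5 mg/mL final.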

[9] = p53 small molecule agonists, cell-based qHTS assay: qHTS cell viability counter screen (AID 1963581); further: nearly all actives have a fitted effect of over 45% in size
How it was run: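 Luminescence from CellTiter-Glo, reflecting ATP content, serves as the cytotoxicity measure; it is taken after the 2 h reporter substrate step in HCT-116 p53RE-bla cells dosed for 16 h at 37 C.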

[10] = p53 small molecule agonists, cell-based qHTS assay (AID 1963582; active means well fitted activation curve with a large enough effect in the signal ratio in the repeat runs, not every such curve was filed as active; the % refers to the signal ratio)
How it was run: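 After plating, p53RE-bla cells sat 5 h in the incubator; compounds or DMSO vehicle were pinned in; a 16 h incubation at 37 C followed; FRET substrate was added and, 2 h later at RT, fluorescence was measured.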

[11] = cAMP Responsive Elements (CRE) small molecule antagonists, cell-based qHTS assay (AID 1963591; active means well fitted inhibition curve with a large enough effect in the signal ratio in the repeat runs, not every such curve was filed as active; the % refers to the signal ratio)
How it was run: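 Stimulation used NKH477 at a final 0.25 uM for 3 h in compound-treated CRE-bla HEK293T cells, seeded 18 h beforehand. Reporter activity was measured with LiveBLAzer B/G FRET substrate after 2 h at room temperature.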

[12] = target: Beta-2 adrenergic receptor (Homo sapiens) (UniProt P07550); test: Adrenergic beta2 receptor (ADRB2) small molecule antagonists, cell-based qHTS assay (AID 1963592); further: series mostly up to about 92 µM; nearly all actives have a fitted effect of over 50% in size
Sequence of Beta-2 adrenergic receptor (Homo sapiens) (P07550 whole entry, looked up): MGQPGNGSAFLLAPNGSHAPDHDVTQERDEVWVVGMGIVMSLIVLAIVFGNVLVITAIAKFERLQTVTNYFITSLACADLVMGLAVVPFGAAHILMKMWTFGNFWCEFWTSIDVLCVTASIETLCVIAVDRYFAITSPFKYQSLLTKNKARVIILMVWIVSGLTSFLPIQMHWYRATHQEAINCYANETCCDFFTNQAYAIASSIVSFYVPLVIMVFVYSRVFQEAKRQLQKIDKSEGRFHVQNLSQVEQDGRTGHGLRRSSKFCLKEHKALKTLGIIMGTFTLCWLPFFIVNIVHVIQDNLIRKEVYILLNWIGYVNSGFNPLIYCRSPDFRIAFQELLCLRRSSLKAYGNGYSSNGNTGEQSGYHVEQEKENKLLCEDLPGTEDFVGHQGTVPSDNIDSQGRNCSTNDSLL
How it was run: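 Assay format: CHO-ADRB2 cells, 18-20hr seeding at 37C/5% CO2, then compound plus 1nM isoproterenol agonist mix for 0.5hr RT. Homogeneous time-resolved fluorescence cAMP detection after 1hr, expressed as 665/615 nm ratio.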

[13] = target: D(2) dopamine receptor (Homo sapiens) (UniProt P14416); test: Dopamine D2 receptor (DRD2) small molecule agonists, cell-based qHTS assay (AID 1963594); further: nearly all actives have a fitted effect of over 35% in size
Sequence of D(2) dopamine receptor (Homo sapiens) (P14416 whole entry, looked up): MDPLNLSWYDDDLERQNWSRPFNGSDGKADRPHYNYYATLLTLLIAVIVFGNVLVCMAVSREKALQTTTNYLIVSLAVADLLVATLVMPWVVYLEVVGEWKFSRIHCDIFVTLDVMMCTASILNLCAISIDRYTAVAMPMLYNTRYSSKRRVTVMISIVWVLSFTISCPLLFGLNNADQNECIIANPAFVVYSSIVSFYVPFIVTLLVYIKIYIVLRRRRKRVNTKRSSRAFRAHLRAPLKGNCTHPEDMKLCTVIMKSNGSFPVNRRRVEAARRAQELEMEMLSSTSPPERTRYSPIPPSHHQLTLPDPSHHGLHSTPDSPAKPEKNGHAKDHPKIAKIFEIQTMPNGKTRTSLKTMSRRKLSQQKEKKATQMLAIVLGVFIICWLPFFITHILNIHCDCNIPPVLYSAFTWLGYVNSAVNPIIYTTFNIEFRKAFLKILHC
How it was run: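 cAMP accumulation in DRD2-HEK293 cells measured by HTRF after 1 h detection; compounds added 10 min before NKH477 (200nM […]) forskolin-analogue stimulation, 30 min at room temperature, with Ro20-1724 present at 0.1 mM final.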

[14] = target: D(2) dopamine receptor (Homo sapiens) (UniProt P14416); test: Dopamine D2 receptor (DRD2) small molecule antagonists, cell-based qHTS assay (AID 1963595; active means well fitted inhibition curve with a large enough effect in the signal ratio in the repeat runs, with a control signal flat; the % refers to the signal ratio)
How it was run: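 Readout: HTRF cAMP, cAMP-d2 competing with cellular cAMP for anti-cAMP cryptate, read after 1 h. Cells: DRD2-HEK293. Conditions: 0.1 mM Ro20-1724, 12 nM quinpirole, 200 nM NKH477, 30 min RT.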

[15] = target: 5-hydroxytryptamine receptor 2A (Homo sapiens) (UniProt P28223); test: 5-hydroxytryptamine receptor 2A (HTR2A) small molecule antagonists, cell-based qHTS assay (AID 1963586); further: nearly all actives have a fitted effect of over 45% in size
Sequence of 5-hydroxytryptamine receptor 2A (Homo sapiens) (P28223 whole entry, looked up): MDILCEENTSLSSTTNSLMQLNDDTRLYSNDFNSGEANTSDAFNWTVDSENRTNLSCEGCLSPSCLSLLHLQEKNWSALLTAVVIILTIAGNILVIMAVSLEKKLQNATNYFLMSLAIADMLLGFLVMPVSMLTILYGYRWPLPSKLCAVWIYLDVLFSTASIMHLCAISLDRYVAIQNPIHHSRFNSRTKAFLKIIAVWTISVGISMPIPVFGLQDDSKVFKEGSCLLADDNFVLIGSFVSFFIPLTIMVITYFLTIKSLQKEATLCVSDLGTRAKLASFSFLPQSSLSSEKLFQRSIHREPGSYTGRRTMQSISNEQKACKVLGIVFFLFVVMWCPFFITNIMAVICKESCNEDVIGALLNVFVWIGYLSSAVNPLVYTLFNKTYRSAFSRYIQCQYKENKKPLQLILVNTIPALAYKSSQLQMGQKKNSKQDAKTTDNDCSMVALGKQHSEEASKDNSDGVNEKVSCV
How it was run: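 CHO cells stably expressing human HTR2A were plated for 18 h at 37 C, then loaded with calcium dye for 1 h. Compounds were preincubated 5 min at room temperature before DOI (4 nM solution) was added. Kinetic fluorescence was read for 3 min.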

[16] = target: 5-hydroxytryptamine receptor 2A (Homo sapiens) (UniProt P28223); test: 5-hydroxytryptamine receptor 2A (HTR2A) small molecule agonists, cell-based qHTS assay (AID 1963587); further: nearly all actives have a fitted effect of over 30% in size
How it was run: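 Kinetic calcium-flux fluorescence (2 min, 1 sec intervals) after compound addition in agonist mode. HTR2A-CHO cells were cultured 18 h, then dye-loaded 1 h at 37 C.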

[17] = target: Muscarinic acetylcholine receptor M1 (Homo sapiens) (UniProt P11229); test: Cholinergic receptor muscarinic 1 (CHRM1) small molecule antagonists, cell-based qHTS assay (AID 1963588); further: nearly all actives have a fitted effect of over 40% in size; further: potency means the concentration at half of the fitted maximal effect
Sequence of Muscarinic acetylcholine receptor M1 (Homo sapiens) (P11229 whole entry, looked up): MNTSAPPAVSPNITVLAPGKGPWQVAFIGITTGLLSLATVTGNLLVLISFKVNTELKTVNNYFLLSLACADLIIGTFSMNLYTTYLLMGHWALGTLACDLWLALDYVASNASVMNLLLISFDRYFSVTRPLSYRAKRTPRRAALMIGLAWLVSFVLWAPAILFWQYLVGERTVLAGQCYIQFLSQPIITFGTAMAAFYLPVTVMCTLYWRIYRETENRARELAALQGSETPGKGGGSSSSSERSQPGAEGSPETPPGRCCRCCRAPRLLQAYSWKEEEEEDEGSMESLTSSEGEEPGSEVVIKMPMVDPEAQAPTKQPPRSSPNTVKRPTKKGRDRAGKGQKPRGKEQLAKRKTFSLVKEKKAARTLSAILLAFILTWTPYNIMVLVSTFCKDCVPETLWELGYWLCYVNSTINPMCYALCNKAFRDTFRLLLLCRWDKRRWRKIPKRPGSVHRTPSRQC
How it was run: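 Compounds were tested at 15 concentrations in three independent runs. Dye-loaded CHRM1-CHO cells were exposed 5 min at room temperature before stimulation by acetylcholine added at 50nM. Intracellular calcium was read kinetically on FDSS for 3 min.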

[18] = target: Muscarinic acetylcholine receptor M1 (Homo sapiens) (UniProt P11229); test: Cholinergic receptor muscarinic 1 (CHRM1) small molecule agonists, cell-based qHTS assay (AID 1963589); further: nearly all actives have a fitted effect of over 35% in size; further: potency means the concentration at half of the fitted maximal effect
How it was run: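 Fluorescent calcium dye reports M1 activation in stably transfected CHO cells. Compounds, 15 concentrations, added after 1 h dye loading at 37 C; kinetic reading at 1 sec intervals.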

[19] = cAMP Responsive Elements (CRE) small molecule agonists, cell-based qHTS assay (AID 1963590)
How it was run: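 Compound exposure lasted 3 h at 37 C/5% CO2 in CRE-bla HEK 293T cells grown in assay medium with 10% dialyzed FBS and 25 mM HEPES. Reporter signal came from LiveBLAzer B/G FRET substrate, 2 h, room temperature.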

[20] = p53 small molecule agonists, cell-based qHTS assay with human liver microsomes: qHTS cell viability counter screen (AID 1963579); further: nearly all actives have a fitted effect of over 45% in size
How it was run: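 Tox21 library compounds, delivered from DMSO stocks, were tested on p53RE-bla cells together with 0.5 mg/mL human liver microsomes and 0.5 mg/mL NADPH (final) over 16 h at 37 C; CellTiter-Glo luminescence served as the cytotoxicity measure.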

Measured: Potency

CCn1cc(C(=O)O)c(=O)c2cc(F)c(N3CCNC(C)C3)c(F)c21 (configuration not stated)
inactive: [1] | [2] | [3] | [4] | [5] | [6] | [7] | [8] | [9] | [10] | [11] | [12] | [13] | [14]

Cc1ccc(-n2nc(C(C)(C)C)cc2NC(=O)Nc2ccc(OCCN3CCOCC3)c3ccccc23)cc1
inactive: [1] | [2] | [3] | [4] | [5] | [6] | [7] | [8] | [9] | [15] | [16] | [17] | [18] | [13] | [14]

OC[C@H](Cc1cccc(O)c1)[C@H](CO)Cc1cccc(O)c1
inactive: [1] | [2] | [3] | [4] | [5] | [6] | [7] | [8] | [9] | [15] | [16] | [18] | [19] | [11] | [12] | [13] | [14]

CCOC(=O)C1=C(C)NC(C)=C(C(=O)OC)C1c1cccc([N+](=O)[O-])c1 (configuration not stated)
inactive: [1] | [2] | [3] | [4] | [5] | [6] | [20] | [8] | [9] | [10] | [11] | [12] | [13] | [14]

Cc1cc(O)c(C)c(C)c1O
inactive: [1] | [2] | [3] | [4] | [5] | [6] | [20] | [8] | [9] | [10] | [15] | [16] | [18] | [19] | [11] | [13] | [14]

Nc1nc(CC(=O)O)cs1
inactive: [1] | [2] | [3] | [4] | [5] | [6] | [20] | [8] | [9] | [10] | [15] | [18] | [12] | [13] | [14]

CC(=O)OC1CCCCC1C(C)(C)C (configuration not stated)
inactive: [1] | [2] | [3] | [4] | [5] | [6] | [20] | [8] | [9] | [10] | [15] | [16] | [17] | [18] | [19] | [12] | [13] | [14]

CCCCN1CCCC1C(=O)Nc1c(C)cc(C)cc1C (configuration not stated)
inactive: [1] | [2] | [3] | [4] | [5] | [6] | [20] | [8] | [9] | [10] | [16] | [17] | [12] | [13]

CCCCC(CC)COC(=O)CC#N (configuration not stated)
inactive: [1] | [2] | [3] | [4] | [5] | [6] | [20] | [8] | [9] | [10] | [15] | [16] | [17] | [18] | [19] | [12] | [13] | [14]

C=CC(=O)OCC[N+](C)(C)C
inactive: [1] | [2] | [4] | [5] | [6] | [20] | [8] | [9] | [10] | [15] | [16] | [19] | [11] | [12] | [13] | [14]
active: [3] 438 nM | [18] 43.8 nM

COc1cccc(-c2ccc(/C=C\CN3CCCCCC3)cc2Cl)c1
inactive: [2] | [3] | [4] | [5] | [6] | [20] | [9] | [10] | [15] | [18] | [12]
active: [1] 38400 nM | [8] 40600 nM | [17] 836 nM

O=C(N[C@@H](Cc1ccccc1)[C@@H](O)C(=O)N1C[C@@H](O)[C@@H](O)C1)c1cc2cc(Cl)ccc2[nH]1
inactive: [1] | [2] | [3] | [4] | [5] | [6] | [20] | [8] | [9] | [10] | [15] | [16] | [17] | [18] | [11] | [12] | [14]

O=C(O)CCN(C1(C(=O)NO)CCCC1)S(=O)(=O)c1ccc(Oc2ccc(F)cc2)cc1
inactive: [1] | [2] | [3] | [4] | [5] | [6] | [20] | [8] | [9] | [10] | [15] | [16] | [17] | [19] | [12] | [13] | [14]

Cc1c(C(C)C)c(=O)n(-c2ccccc2)n1C
inactive: [1] | [2] | [3] | [4] | [5] | [6] | [20] | [8] | [9] | [10] | [15] | [16] | [17] | [18] | [19] | [11] | [12] | [13] | [14]
